Laboratory results published in the supplement of paper PMC10338343.
± gives the standard deviation.

Each sequence was assayed on MILI (PIWIL2) piRISC loaded with piRNA #1 (26 nt) (assay: pre-steady-state target cleavage rate (min^-1); guide: piRNA #1 5'p-UGAGGUAGUAGGUUGUAUAGUAUCCA; MIWI and MILI are mouse PIWI proteins and EfPiwi is from a freshwater sponge; tags in brackets are library labels; higher = faster piRNA-guided slicing of the target). Details: auxiliary factor: 500 nM mouse GTSF1.
Description: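 Cleave-'n-Seq: a library of target RNAs (target site embedded in constant flanks, ACAGCATTCCGCGTTAGTGATATCCG... 5' flank; DNA-blocked outside the site) at 0.1 nM was incubated with 1 nM active mouse MILI or MIWI piRISC (synthetic 5'-monophosphorylated piRNA guide) with or without 500 nM mouse GTSF1 at 33 °C for 1 min to 16 h. Uncleaved targets were sequenced and normalised to non-target controls, and the pooled three trials were fitted to a burst-and-steady-state model to give the pre-steady-state cleavage rate (min^-1; k3 is constrained to at most 1e-4). Sequence is the target site only; target names encode pairing extent (gX:gY) and contiguous / 1-mismatch / 2-mismatch / bulge geometry. Fits with R² ≤ 0 are excluded.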

| Sequence | pre-steady-state target cleavage rate |
| --- | --- |
| GGAGACCUAUCAAUACAACCUUCUACCUCA | 0.00474 ± 0.0027 |
| GGAGACCAUACUAUACUACCUACUUCCUCA | 0.0579 ± 0.011 |
| GGAGACCUAACUAUACAAGCUAGUACCUCA | 0.0871 ± 0.019 |
| GGAGACCUAUGAUAUGUACCUACUAGGACA | < 0.0001 |
| GGAGACCUAUCUAUACAACCUACCACCUCA | 0.0927 ± 0.018 |
| GGAGACCUAUCUAUACAACCUACUAACUCA | 0.0846 ± 0.017 |
| GGAGAGGAUACAAUACAACCUACAACCUCA | 0.115 ± 0.015 |
| GGAGAGGAUACUAAAGAACCUACUACCUCA | 0.179 ± 0.0099 |
| GGAGACCUAUGAUUACAACCUAGCUACCUCA | 0.00386 ± 0.0032 |
| GGAGACCUAUGAUAUGUUGCUACUACCUUA | < 0.0001 |
| GGAGACGAUACUAGUACAACCUACUACCUCA | 0.153 ± 0.013 |
| GGAGAGGAUAGUAUACAACCUACUACCUCA | 0.0476 ± 0.01 |
| GGAGACGAUACUAUUCAACCUACUACGUCA | 0.0915 ± 0.011 |
| GGAGACCUUACUUAUACAACCUACUACCUCA | 0.0994 ± 0.014 |
| GGAGACCUAUGAUUACAACCUUCUACCUCA | 0.00235 ± 0.0023 |
| GGAGACCAUACUAUAGAAGCUACUACCUCA | 0.0882 ± 0.013 |
| GGAGACCAUACUAUAGUUCCUACUACCUCA | 0.156 ± 0.019 |
| GGAGACCAUACUCAUACAACCUACUACCUCA | 0.119 ± 0.013 |
| GGAGACCAUAGUAUACAACCUAGUACCUCA | 0.0677 ± 0.011 |
| GGAGUGGAUACUAUACAACCCACUACCUCA | 0.0174 ± 0.0024 |

| Sequence | pre-steady-state target cleavage rate |
| --- | --- |
| GGAGUGGAUACUAUAGAACCUACUACCACA | 0.0519 ± 0.0082 |
| GGAGACCAUAGCUAUACAACCUACUACCUCA | 0.121 ± 0.014 |
| GGAGAUGAUACUAUACAACCUACUACCUCA | 0.198 ± 0.013 |
| GGAGACCUAUGUAUCCAACCUACUACCUCA | 0.0333 ± 0.005 |
| GGAGACCUAUGUAUACAACGUACUUCCUCA | 0.0105 ± 0.0026 |
| GGAGAGGUUACUAUACAACCUUCUACCUCA | 0.00963 ± 0.0021 |
| GGAGACCUAUGUAUACAACCUACUACGACA | 0.0279 ± 0.0061 |
| GGAGAGGAUACUAUACGACCUACUACCUCA | 0.121 ± 0.0093 |
| GGAGACGAUACUAUACAACCUACAUCCUCA | 0.05 ± 0.011 |
| GGAGACCUAUCUAUUCAACCUACAACCUCA | 0.0889 ± 0.011 |
| GGAGACCUAUGAUAAACAACCUACUACCUCA | 0.00811 ± 0.0029 |
| GGAGAGGAUACUAUACAACACUACUACCUCA | 0.00372 ± 0.0023 |
| GGAGAGGAUACUAUACAUGGUACUACCUCA | 0.00387 ± 0.0028 |
| GGAGACGAUACAAUACAUCCUACUACCUCA | 0.312 ± 0.016 |
| GGAGACCUAUGAAUACUACCUACUAGCUCA | 0.00378 ± 0.0025 |
| GGAGACGUUACUAUACAUCCUACUACCUCA | 0.293 ± 0.018 |
| GGAGACCUAUGUUUACAAGCUACUACCUCA | 0.0793 ± 0.017 |
| GGAGAGGAUACUAUGCAACCUACUACCUCA | 0.214 ± 0.011 |
| GGAGACCAUACUAUACAACCUACUACCUACA | 0.16 ± 0.018 |
| GGAGACCUUACUAUACUACCUACUACCACA | 0.173 ± 0.014 |
